Screens deposited in PubChem by National Center for Advancing Translational Sciences (NCATS).
This is a sample that favours compounds with a hit; in the whole collection about 12% have one here.
HP1b chromo inh – HTS for Inhibitors of HP1-beta Chromodomain Interactions with Methylated Histone Tails; Chromobox protein homolog 1 (Homo sapiens), P83916; AlphaScreen HP1-beta / biotin-H3K9me3 peptide binding; Potency, µM (series often up to 114 µM), usual class: inhibitors; 390,000 tested, 0.56% active; note: nearly all actives have a fitted effect of over 70% in size
Target sequence (P83916 whole entry, looked up): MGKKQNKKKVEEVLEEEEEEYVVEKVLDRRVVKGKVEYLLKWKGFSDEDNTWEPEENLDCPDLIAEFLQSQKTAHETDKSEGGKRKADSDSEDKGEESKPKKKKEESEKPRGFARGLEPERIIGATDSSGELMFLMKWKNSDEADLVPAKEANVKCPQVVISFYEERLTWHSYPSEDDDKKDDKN
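AlphaScreen: HP1-beta (50 nM) preformed 30 min with biotin-H3(1-18)K9me3 peptide (50 nM) in PBS pH 7.4, 0.01% Tween-20. Compound added for 30 min at RT, then streptavidin donor/nickel chelate acceptor beads (10 ug/mL) for 30 min.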
BAZ2B inh – qHTS Assay for Inhibitors of BAZ2B. Bromodomain adjacent to zinc finger domain protein 2B (Homo sapiens), Q9UIF8. AlphaScreen BAZ2B-H3K14Ac peptide displacement. Potency, µM (series often up to 114 µM), hits mostly inhibitors. 360,000 tested, 4.4% active; note: nearly all actives have a fitted effect of over 60% in size
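AlphaScreen displacement of biotin-H3(5-23)K14Ac peptide (50 nM final) from BAZ2B (50 nM final) in PBS pH 7.4, 0.01% Tween-20; complex preformed 30 min RT, then compounds (top 110 uM) 30 min RT, beads 20 min dark.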
JMJD2A Tudor – qHTS Assay for Inhibitors of JMJD2A-Tudor Domain | Lysine-specific demethylase 4A (Homo sapiens), O75164 | AlphaScreen JMJD2A-Tudor / H3K4me3 peptide binding | 390,000 tested, 4.4% active | Potency, µM (series often up to 114 µM), most hits filed as inhibitors; note: nearly all actives have a fitted effect of over 50% in size
Sfp inh – qHTS Assay for Inhibitors of Bacillus subtilis Sfp phosphopantetheinyl transferase (PPTase). Biochemical Sfp PPTase activity, qHTS. Potency, µM, usual class: inhibitors. 310,000 tested, 3.5% active. AID 1490, 2009;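 note: the enzyme is Sfp with the accession as filed and its product quenches rhodamine fluorescence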
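Fluorescence-quenching assay with 15 nM Sfp, 5 uM rhodamine-CoA and 12.5 uM BHQ-2-labelled ybbR peptide in pH 7.6 Hepes/MgCl2 buffer. Enzyme was pre-incubated with compound for 15 min at room temperature. Rate was taken from the 30-min fluorescence change (525/598 nm).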
G9a block – qHTS Assay for Inhibitors of Histone Lysine Methyltransferase G9a; Histone-lysine N-methyltransferase EHMT2 (Homo sapiens), Q96KQ7; G9a H3K9 monomethylation, AlphaScreen, 2 h; Potency, µM (top dose mostly 102 µM), usual class: inhibitors; 350,000 tested, 8.8% active; note: nearly all actives have a fitted effect of over 75% in size
Target sequence (Q96KQ7 913-1193 limits assumed): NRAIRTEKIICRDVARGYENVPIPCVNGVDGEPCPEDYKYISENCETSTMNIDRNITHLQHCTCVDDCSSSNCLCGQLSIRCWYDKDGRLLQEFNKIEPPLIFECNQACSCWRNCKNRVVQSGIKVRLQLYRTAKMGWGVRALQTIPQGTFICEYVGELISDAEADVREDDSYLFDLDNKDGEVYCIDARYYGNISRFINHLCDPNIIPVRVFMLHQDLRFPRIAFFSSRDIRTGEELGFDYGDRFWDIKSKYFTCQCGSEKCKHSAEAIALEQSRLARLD
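Step 1: enzyme (final 20 nM) with compound, 15 min RT. Step 2: substrate peptide 500 nM and SAM 20 uM, 2 h RT. Step 3: anti-H3K9me1 antibody and AlphaScreen beads, 10 min, then plate read.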
Hits are given with their value; n = inactive; u = inconclusive; x = not tested or not shown; [ ] = remark or other dose. Calls come from the whole dose curve; as a rule, active = well fitted curve in the direction sought with a large enough effect; inconclusive = small, poorly fitted or top-dose-only effect, or another doubt; inactive = no such curve, though single readings can be large; an effect the other way counts as inactive or inconclusive.

SMILES | HP1b chromo inh | BAZ2B inh | JMJD2A Tudor | Sfp inh | G9a block
CSc1cccc(NC(=O)C2CCN(S(=O)(=O)c3ccc4[nH]c(=O)ccc4c3)CC2)c1 | n | n | n | x | n
CCn1cc(C(=O)NCCc2ccccc2)c(=O)c2cc(F)c(N3CCN(C)CC3)cc21 | n | n | n | n | n
CCCCCCCc1cc2c(cn1)=C(OC)C(C)(OC(C)=O)C(=O)C=2Cl (configuration not stated) | x | x | x | n | x
CCC(Nc1ccc(OC)cc1)C(=O)N/N=C/c1ccc([N+](=O)[O-])cc1 (configuration not stated) | n | 45µM | u | n | u
COc1ccc(C2C(C(=O)c3cccs3)=C(O)C(=O)N2c2nncs2)cc1 (configuration not stated) | n | u | u | n | 44.7µM
CCCCCCCC/C=C\CCCCCCCC(=O)N[C@@H](CO)Cc1ccc(O)cc1 | x | x | x | n | x
Cc1cccc(C(=O)Nc2nnc(C3=COCCO3)o2)c1 | n | 7.9µM | 40µM | n | n
CCOC(=O)C1CCN(C(=O)CCS(=O)(=O)Cc2ccccc2)CC1 | n | n | n | n | 50.1µM
O=[N+]([O-])c1cc(C(F)(F)F)cc([N+](=O)[O-])c1NCCCNc1ccc([N+](=O)[O-])c2cccnc12 | n | n | u | n | 3.5µM
Cc1nc(N2CCN(Cc3ccccc3)CC2)nc2c1C(=O)CC(c1ccco1)C2 (configuration not stated) | n | u | u | u | u
COc1ccc(Cn2c(=O)[nH]c3cc(C(=O)Nc4ccc(N5CCN(C)CC5)cc4)ccc32)cc1 | n | u | u | n | 45µM
CCN(CC)S(=O)(=O)c1ccc(C(=O)NC(=S)N(CCC#N)Cc2cccnc2)cc1 | n | n | n | n | 13µM
CN1C(=O)/C(=C2\SC(N3CCCCCC3)=NC2=O)c2ccccc21 | u | u | 40µM | n | 40µM
O=[N+]([O-])c1ccc(Cl)cc1NCc1cccnc1 | u | x | n | x | x
CCN1CCN(Cc2ccc(OCc3ccccc3)cc2)CC1 | n | n | n | n | n[12.7 µM]
CC(NC(=O)c1ccccc1Br)c1nnc(SCC(=O)NC2=NCCS2)n1C (configuration not stated) | n | n | n | n | n
C[N+](C)(C)CC/C=C1/c2ccccc2CSc2ccccc21 | n | 79µM | 50µM | n | u
Cc1ccccc1CNC(=O)C(C)N(c1ccccc1)S(C)(=O)=O (configuration not stated) | n | n | n | x | n
COc1ccccc1CN1CCC2(CC1)CCN(C(=O)c1c(C)noc1C)CC2 | x | x | x | n | n[12.7 µM]
O=C(COC(=O)/C=C/c1ccco1)Nc1cccc([N+](=O)[O-])c1 | n | u | n | 32µM | u
C=CC(=O)NCC1OCCc2ccccc21 (configuration not stated) | n | n | n[11.4 µM] | n | n[12.7 µM]
Cc1cc(-c2csc(NC(=O)c3ccc(C#N)cc3)n2)c(C)n1Cc1ccccc1 | n | n | n | n | 45µM
COc1ccc(NC2CCCN(C(=O)c3cc4ncccn4n3)C2)cc1 (configuration not stated) | n | n | n | n | 35µM
COc1ccc(N2CC(O)=C(c3nc(-c4ccc(F)cc4)cs3)C2=N)cc1OC | n | n | n | n | n
COC(=O)/C=C1/N/C(=N\c2nc(C)cc(C)n2)N(c2cccc(C)c2)C1=O | n | n | 22µM | u | n
SMILES | HP1b chromo inh | BAZ2B inh | JMJD2A Tudor | Sfp inh | G9a block
S=C1NNC2(NN1)C1CC3CC(C1)CC2C3 | n | n | u | n | 8.91µM
COc1cccc(NC(=O)CSc2nc3ccc(NC(=O)c4ccco4)cc3s2)c1 | n | n | n | x | n
O=S(=O)(N/N=C\c1cccnc1)c1ccccc1 | n | n | n | n | 10µM
CCc1c(C)sc(NC(=O)c2cc(-c3ccc(OC)cc3)on2)c1C#N | n | n | n | x | 10µM
CCn1c(-c2cc(-c3ccccc3)sc2N)n[nH]c1=S | n | n | n | n | 1.12µM
CCCC[C@]12Cc3cc(C#N)ccc3C(O1)c1c(cc(C)n(Cc3ccccc3)c1=O)O2 | x | n[22.9 µM] | x | n | n[2.33 µM]
COc1ccccc1NC(=O)N1CCN(Cc2ccc3c(c2)OCO3)CC1 | u | 50µM | 4µM | u | x
Cc1ccc(-c2nc3ccccc3nc2Cl)cc1 | n | n | n | n | n
O=C(CSc1nc2ccccc2c(=O)n1CCC(=O)NC1CCCCC1)Nc1ccccc1Cl | n | n | n | x | n
O=C(Nc1nc2ccsc2c(=O)s1)c1ccco1 | u | u | 35.5µM | u | 39.8µM
O=C(Nc1ncn[nH]1)c1ccc(Cl)cc1Cl | n | 50.1µM | n | n | u
Cc1c(C(=O)N2CCC(C)CC2)c(S(=O)(=O)NCc2ccccc2)c(C)n1C | n | n | n | x | n
Cn1nc(-c2ccc(N3CCCCC3)c(NC(=O)c3ccco3)c2)c2ccccc2c1=O | n | u | n | n | 40µM
CN(C)S(=O)(=O)N1CCC(n2cnc3cccnc32)CC1 | n | n | n | x | n
Cc1c(C(=O)NNC(=S)Nc2cccc(Cl)c2)nnn1-c1ccccc1 | n | 56.2µM | u | n | 11.2µM
COc1ccc(S(=O)(=O)NCc2ccncc2)cc1NC(=O)c1ccc(Cl)cc1 | n | n | n | x | n
O=C(c1ccncc1)N1CCC2(CC1)CN(c1ncccn1)C2 | x | x | x | n | n[12.7 µM]
Cc1ccc(CNc2ccc(N3CCOCC3)c(Cl)c2)cc1 | u | 40µM | u | n | x
Cc1ccc2oc(-c3ccccc3C(=O)O)cc(=O)c2c1 | n | n | n[11.4 µM] | n | n
O=C(Nc1cc(F)ccc1F)c1cccc(-n2cnnn2)c1 | n | n | n | x | u
CCN(C(=O)C1CCN(S(=O)(=O)c2c(C)noc2/C=C/c2ccc(C)cc2)CC1)c1cccc(C)c1 | n | n | n | x | n
Cc1cccc(NS(=O)(=O)c2ccc3c(c2)CC(C)N3C(=O)C2CCC2)c1C (configuration not stated) | n | n | n | x | n
CSCCC1NC(=O)N(CC(=O)Nc2ccc(-c3ccccc3)cc2)C1=O (configuration not stated) | n | n | n[11.4 µM] | n | n
COc1ccc(COC(=O)N/N=C2/C[C@@H](O)[C@@H](O)[C@@H]3[C@@H]4C(=O)N(Cc5ccc6c(c5)OCO6)C(=O)[C@H]4CC[C@@H]23)cc1 | x | x | x | n | x
CCc1cccc2cc(C(O)CNC(C)(C)C)oc12 (configuration not stated) | x | x | x | n | x
Cc1ccc(-n2[nH]c(C)c(/C=N/c3cccc(C)n3)c2=O)cc1 | n | n | n[11.4 µM] | n | 50µM
CCN(CC)S(=O)(=O)c1cccc(NC(=O)c2ccc(C#N)cc2)c1 | n | n | n | n | 20µM
